Results taken from the supplement of paper PMC6411743.
± gives the standard deviation of the averaged measurements. Targets with the largest changes are over-represented here; the source holds about 6,500 in all.

Compound: Nc1ncnc2c1ncn2[C@@H]1O[C@H](COP(=O)(O)OP(=O)(O)OP(=O)(O)O)[C@@H](O)[C@H]1O [adenosine triphosphate]
Experiment: NP40-soluble protein abundance relative to vehicle (solubility fold change) (ratio); higher = more soluble protein in presence of ATP
Outline: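 Data come from three independent experiments in which Dounce-homogenised Jurkat crude lysate was treated at eight concentrations from 0.1 to 10 mM. Treatment ran 10 min at room temperature and then 3 min at 37 °C, after which 0.8% NP40 and benzonase were added for 60 min at 4 °C before ultracentrifugation. The supernatant underwent TMT labelling and LC-MS/MS, and vsn-normalised intensities were expressed as fold change against the detergent-processed vehicle in each replicate.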

UniProt Q10567|Q10567-2|Q10567-3
NP40-soluble protein abundance (concentration: 1mM): 0.9721 ± 0.0088 | NP40-soluble protein abundance (concentration: 2mM): 0.973 ± 0.015 | NP40-soluble protein abundance (concentration: 4mM): 0.922 ± 0.022 | NP40-soluble protein abundance (concentration: 6mM): 0.964 ± 0.013 | NP40-soluble protein abundance (concentration: 8mM): 0.951 ± 0.0014 | NP40-soluble protein abundance (concentration: 10mM): 0.934 ± 0.024

UniProt Q6IN85
Chain of UniProt Q6IN85 (Q6IN85 whole entry): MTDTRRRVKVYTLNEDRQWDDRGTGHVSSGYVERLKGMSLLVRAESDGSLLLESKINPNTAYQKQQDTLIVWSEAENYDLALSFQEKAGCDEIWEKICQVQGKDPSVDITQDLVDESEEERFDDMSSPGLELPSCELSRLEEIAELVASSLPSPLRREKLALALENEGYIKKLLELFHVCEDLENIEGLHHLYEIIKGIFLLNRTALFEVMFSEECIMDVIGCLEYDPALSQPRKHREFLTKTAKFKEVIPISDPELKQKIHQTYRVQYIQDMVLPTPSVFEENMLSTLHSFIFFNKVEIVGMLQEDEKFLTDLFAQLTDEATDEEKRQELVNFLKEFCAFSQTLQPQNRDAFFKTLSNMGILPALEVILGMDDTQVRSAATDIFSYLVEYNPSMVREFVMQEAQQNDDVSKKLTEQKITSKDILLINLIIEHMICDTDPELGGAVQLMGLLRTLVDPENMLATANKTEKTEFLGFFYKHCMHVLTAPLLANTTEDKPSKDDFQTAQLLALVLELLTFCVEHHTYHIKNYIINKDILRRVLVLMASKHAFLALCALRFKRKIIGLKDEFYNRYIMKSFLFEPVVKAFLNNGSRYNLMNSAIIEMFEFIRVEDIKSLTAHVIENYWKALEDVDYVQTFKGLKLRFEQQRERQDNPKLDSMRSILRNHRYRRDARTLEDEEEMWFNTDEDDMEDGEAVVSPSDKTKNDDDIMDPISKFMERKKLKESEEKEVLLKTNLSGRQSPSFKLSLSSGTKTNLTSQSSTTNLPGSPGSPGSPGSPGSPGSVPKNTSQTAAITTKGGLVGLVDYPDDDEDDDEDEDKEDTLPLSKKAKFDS
NP40-soluble protein abundance (concentration: 1mM): 1.03 ± 0.066 | NP40-soluble protein abundance (concentration: 2mM): 0.979 ± 0.042 | NP40-soluble protein abundance (concentration: 4mM): 0.946 ± 0.041 | NP40-soluble protein abundance (concentration: 6mM): 0.991 ± 0.048 | NP40-soluble protein abundance (concentration: 8mM): 0.956 ± 0.047 | NP40-soluble protein abundance (concentration: 10mM): 0.935 ± 0.08

CIRBP (UniProt Q14011)
NP40-soluble protein abundance (concentration: 1mM): 0.999 ± 0.062 | NP40-soluble protein abundance (concentration: 2mM): 1.02 ± 0.029 | NP40-soluble protein abundance (concentration: 4mM): 1.04 ± 0.033 | NP40-soluble protein abundance (concentration: 6mM): 1.1 ± 0.061 | NP40-soluble protein abundance (concentration: 8mM): 1.09 ± 0.051 | NP40-soluble protein abundance (concentration: 10mM): 1.1 ± 0.025

YRDC (UniProt Q86U90)
NP40-soluble protein abundance (concentration: 1mM): 0.928 ± 0.045 | NP40-soluble protein abundance (concentration: 2mM): 0.959 ± 0.05 | NP40-soluble protein abundance (concentration: 4mM): 0.93 ± 0.028 | NP40-soluble protein abundance (concentration: 6mM): 0.885 ± 0.043 | NP40-soluble protein abundance (concentration: 8mM): 0.896 ± 0.01 | NP40-soluble protein abundance (concentration: 10mM): 0.932 ± 0.017

THOC7 (UniProt Q6I9Y2)
NP40-soluble protein abundance (concentration: 1mM): 1.4 ± 0.11 | NP40-soluble protein abundance (concentration: 2mM): 1.5 ± 0.15 | NP40-soluble protein abundance (concentration: 4mM): 1.73 ± 0.19 | NP40-soluble protein abundance (concentration: 6mM): 1.95 ± 0.38 | NP40-soluble protein abundance (concentration: 8mM): 2.12 ± 0.2 | NP40-soluble protein abundance (concentration: 10mM): 2.03 ± 0.26

SNIP1 (UniProt Q8TAD8)
NP40-soluble protein abundance (concentration: 1mM): 1.18 ± 0.044 | NP40-soluble protein abundance (concentration: 2mM): 1.22 ± 0.055 | NP40-soluble protein abundance (concentration: 4mM): 1.44 ± 0.085 | NP40-soluble protein abundance (concentration: 6mM): 1.57 ± 0.098 | NP40-soluble protein abundance (concentration: 8mM): 1.67 ± 0.11 | NP40-soluble protein abundance (concentration: 10mM): 1.8 ± 0.1

UniProt Q8N6N3|Q8N6N3-2
Chain of UniProt Q8N6N3 (Q8N6N3 whole entry): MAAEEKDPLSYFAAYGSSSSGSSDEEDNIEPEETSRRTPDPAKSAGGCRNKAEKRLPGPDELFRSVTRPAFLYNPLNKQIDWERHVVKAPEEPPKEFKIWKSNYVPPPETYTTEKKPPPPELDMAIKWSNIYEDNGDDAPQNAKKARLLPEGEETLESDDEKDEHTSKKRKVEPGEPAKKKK
NP40-soluble protein abundance (concentration: 1mM): 0.865 ± 0.1 | NP40-soluble protein abundance (concentration: 2mM): 0.81 ± 0.041 | NP40-soluble protein abundance (concentration: 4mM): 0.869 ± 0.13 | NP40-soluble protein abundance (concentration: 6mM): 0.822 ± 0.051 | NP40-soluble protein abundance (concentration: 8mM): 0.779 ± 0.12 | NP40-soluble protein abundance (concentration: 10mM): 0.817 ± 0.063

UniProt Q8N684|Q8N684-2|Q8N684-3
Chain of UniProt Q8N684 (Q8N684 whole entry): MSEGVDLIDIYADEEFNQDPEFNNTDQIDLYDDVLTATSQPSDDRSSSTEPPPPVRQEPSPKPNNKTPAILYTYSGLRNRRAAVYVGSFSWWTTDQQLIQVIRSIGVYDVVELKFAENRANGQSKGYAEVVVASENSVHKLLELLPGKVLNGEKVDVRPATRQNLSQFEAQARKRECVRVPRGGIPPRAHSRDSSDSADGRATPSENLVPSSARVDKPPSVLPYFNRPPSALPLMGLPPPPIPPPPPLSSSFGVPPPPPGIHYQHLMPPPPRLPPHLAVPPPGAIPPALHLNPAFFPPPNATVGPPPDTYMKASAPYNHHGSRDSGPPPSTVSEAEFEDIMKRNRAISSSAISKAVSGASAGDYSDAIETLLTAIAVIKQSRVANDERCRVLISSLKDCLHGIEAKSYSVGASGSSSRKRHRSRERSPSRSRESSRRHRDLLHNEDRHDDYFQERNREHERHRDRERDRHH
NP40-soluble protein abundance (concentration: 1mM): 1.51 ± 0.076 | NP40-soluble protein abundance (concentration: 2mM): 1.61 ± 0.016 | NP40-soluble protein abundance (concentration: 4mM): 1.75 ± 0.065 | NP40-soluble protein abundance (concentration: 6mM): 1.81 ± 0.081 | NP40-soluble protein abundance (concentration: 8mM): 1.82 ± 0.055 | NP40-soluble protein abundance (concentration: 10mM): 1.83 ± 0.032

UniProt Q08170
NP40-soluble protein abundance (concentration: 1mM): 1.58 ± 0.12 | NP40-soluble protein abundance (concentration: 2mM): 1.68 ± 0.08 | NP40-soluble protein abundance (concentration: 4mM): 1.66 ± 0.095 | NP40-soluble protein abundance (concentration: 6mM): 1.81 ± 0.058 | NP40-soluble protein abundance (concentration: 8mM): 1.68 ± 0.052 | NP40-soluble protein abundance (concentration: 10mM): 1.64 ± 0.073

PCGF5 (UniProt Q86SE9)
Chain of UniProt Q86SE9 (Q86SE9 whole entry): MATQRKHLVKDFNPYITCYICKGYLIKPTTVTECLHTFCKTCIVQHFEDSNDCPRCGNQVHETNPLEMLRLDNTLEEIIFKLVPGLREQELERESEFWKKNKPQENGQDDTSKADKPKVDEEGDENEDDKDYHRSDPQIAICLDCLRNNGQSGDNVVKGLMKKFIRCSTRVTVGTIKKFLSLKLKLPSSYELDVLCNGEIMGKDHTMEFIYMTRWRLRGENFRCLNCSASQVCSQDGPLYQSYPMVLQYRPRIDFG
NP40-soluble protein abundance (concentration: 1mM): 0.922 ± 0.16 | NP40-soluble protein abundance (concentration: 2mM): 1.01 ± 0.056 | NP40-soluble protein abundance (concentration: 4mM): 0.981 ± 0.15 | NP40-soluble protein abundance (concentration: 6mM): 0.987 ± 0.087 | NP40-soluble protein abundance (concentration: 8mM): 0.954 ± 0.11 | NP40-soluble protein abundance (concentration: 10mM): 1.07 ± 0.037

PDCD11 (UniProt Q14690)
Chain of UniProt Q14690 (Q14690 whole entry): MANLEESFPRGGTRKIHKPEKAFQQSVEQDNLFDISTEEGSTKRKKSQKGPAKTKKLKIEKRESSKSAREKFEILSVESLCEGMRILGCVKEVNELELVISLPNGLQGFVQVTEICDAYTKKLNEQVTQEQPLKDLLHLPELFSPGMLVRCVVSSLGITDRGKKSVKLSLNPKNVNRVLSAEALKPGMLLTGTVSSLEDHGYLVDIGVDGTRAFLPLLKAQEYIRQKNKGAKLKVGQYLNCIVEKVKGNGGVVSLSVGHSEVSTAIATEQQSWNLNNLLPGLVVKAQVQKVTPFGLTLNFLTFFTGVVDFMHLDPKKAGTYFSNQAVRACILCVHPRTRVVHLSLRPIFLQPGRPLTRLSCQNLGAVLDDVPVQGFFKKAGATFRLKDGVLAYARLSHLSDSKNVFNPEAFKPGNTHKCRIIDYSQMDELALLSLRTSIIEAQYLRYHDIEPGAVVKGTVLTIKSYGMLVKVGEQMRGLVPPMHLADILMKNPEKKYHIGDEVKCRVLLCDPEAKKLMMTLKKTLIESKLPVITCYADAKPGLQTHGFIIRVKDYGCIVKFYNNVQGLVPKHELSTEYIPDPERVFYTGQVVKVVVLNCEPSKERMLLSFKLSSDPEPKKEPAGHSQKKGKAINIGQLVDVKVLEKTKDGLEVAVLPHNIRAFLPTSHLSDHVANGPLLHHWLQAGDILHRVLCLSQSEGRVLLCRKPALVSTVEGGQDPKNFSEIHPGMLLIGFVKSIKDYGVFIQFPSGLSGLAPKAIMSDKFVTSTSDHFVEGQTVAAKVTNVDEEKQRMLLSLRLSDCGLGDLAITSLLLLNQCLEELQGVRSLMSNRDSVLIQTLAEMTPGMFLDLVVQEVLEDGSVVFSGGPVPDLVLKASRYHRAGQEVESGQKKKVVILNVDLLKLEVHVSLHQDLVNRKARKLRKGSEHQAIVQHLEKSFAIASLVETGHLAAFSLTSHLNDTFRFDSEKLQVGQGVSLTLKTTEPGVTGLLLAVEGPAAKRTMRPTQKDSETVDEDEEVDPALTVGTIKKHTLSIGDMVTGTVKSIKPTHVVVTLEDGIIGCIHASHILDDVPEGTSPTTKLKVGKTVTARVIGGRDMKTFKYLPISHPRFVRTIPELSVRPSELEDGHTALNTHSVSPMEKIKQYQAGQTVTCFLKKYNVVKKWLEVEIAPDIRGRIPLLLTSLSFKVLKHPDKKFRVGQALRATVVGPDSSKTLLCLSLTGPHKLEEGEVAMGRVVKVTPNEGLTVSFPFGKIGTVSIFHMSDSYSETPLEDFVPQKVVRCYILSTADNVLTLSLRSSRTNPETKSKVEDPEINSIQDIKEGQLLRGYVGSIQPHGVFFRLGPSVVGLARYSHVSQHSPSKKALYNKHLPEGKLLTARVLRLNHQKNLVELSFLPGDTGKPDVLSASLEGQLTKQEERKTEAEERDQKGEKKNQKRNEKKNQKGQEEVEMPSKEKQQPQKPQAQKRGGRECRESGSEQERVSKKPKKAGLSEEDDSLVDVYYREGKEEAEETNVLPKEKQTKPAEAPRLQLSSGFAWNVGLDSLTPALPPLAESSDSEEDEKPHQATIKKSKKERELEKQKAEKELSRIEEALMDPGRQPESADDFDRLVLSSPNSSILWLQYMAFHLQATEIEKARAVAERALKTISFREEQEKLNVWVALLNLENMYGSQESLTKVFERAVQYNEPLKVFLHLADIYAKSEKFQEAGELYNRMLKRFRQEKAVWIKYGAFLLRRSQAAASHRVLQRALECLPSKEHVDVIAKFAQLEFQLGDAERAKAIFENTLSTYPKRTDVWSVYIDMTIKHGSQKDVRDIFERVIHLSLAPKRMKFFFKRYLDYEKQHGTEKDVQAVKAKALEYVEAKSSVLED
NP40-soluble protein abundance (concentration: 1mM): 1.09 ± 0.092 | NP40-soluble protein abundance (concentration: 2mM): 1.14 ± 0.056 | NP40-soluble protein abundance (concentration: 4mM): 1.29 ± 0.062 | NP40-soluble protein abundance (concentration: 6mM): 1.5 ± 0.13 | NP40-soluble protein abundance (concentration: 8mM): 1.75 ± 0.073 | NP40-soluble protein abundance (concentration: 10mM): 2.06 ± 0.15

BNIP1 (UniProt Q12981)
NP40-soluble protein abundance (concentration: 1mM): 0.986 ± 0.051 | NP40-soluble protein abundance (concentration: 2mM): 0.983 ± 0.05 | NP40-soluble protein abundance (concentration: 4mM): 0.98 ± 0.07 | NP40-soluble protein abundance (concentration: 6mM): 1 ± 0.012 | NP40-soluble protein abundance (concentration: 8mM): 0.971 ± 0.049 | NP40-soluble protein abundance (concentration: 10mM): 0.932 ± 0.053

RABEP1 (UniProt Q15276)
Chain of UniProt Q15276 (Q15276 whole entry): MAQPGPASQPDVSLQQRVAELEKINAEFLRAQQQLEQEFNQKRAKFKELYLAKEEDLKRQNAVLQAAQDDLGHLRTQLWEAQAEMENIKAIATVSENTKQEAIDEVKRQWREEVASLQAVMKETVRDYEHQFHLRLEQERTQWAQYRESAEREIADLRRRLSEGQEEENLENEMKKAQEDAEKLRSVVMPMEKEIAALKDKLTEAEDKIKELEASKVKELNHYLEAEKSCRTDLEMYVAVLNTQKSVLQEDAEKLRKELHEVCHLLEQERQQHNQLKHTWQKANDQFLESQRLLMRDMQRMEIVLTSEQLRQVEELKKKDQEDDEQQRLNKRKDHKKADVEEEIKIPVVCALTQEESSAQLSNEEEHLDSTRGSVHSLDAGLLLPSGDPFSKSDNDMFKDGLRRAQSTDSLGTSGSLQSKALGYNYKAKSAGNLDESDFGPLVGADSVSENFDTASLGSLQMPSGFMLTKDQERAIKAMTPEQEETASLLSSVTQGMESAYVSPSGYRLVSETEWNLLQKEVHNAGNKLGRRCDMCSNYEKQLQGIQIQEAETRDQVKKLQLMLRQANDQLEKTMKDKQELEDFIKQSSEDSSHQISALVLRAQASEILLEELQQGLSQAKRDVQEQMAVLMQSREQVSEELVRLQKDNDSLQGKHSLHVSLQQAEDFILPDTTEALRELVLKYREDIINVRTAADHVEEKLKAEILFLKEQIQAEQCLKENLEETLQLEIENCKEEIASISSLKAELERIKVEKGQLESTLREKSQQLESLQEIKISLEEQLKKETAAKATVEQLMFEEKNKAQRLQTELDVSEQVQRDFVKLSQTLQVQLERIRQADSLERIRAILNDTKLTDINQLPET
NP40-soluble protein abundance (concentration: 1mM): 0.942 ± 0.049 | NP40-soluble protein abundance (concentration: 2mM): 0.944 ± 0.032 | NP40-soluble protein abundance (concentration: 4mM): 0.928 ± 0.021 | NP40-soluble protein abundance (concentration: 6mM): 0.995 ± 0.054 | NP40-soluble protein abundance (concentration: 8mM): 0.895 ± 0.016 | NP40-soluble protein abundance (concentration: 10mM): 0.9135 ± 0.0042

UniProt Q15906|Q15906-2
NP40-soluble protein abundance (concentration: 1mM): 1.13 ± 0.12 | NP40-soluble protein abundance (concentration: 2mM): 1.13 ± 0.092 | NP40-soluble protein abundance (concentration: 4mM): 1.22 ± 0.12 | NP40-soluble protein abundance (concentration: 6mM): 1.27 ± 0.23 | NP40-soluble protein abundance (concentration: 8mM): 1.24 ± 0.12 | NP40-soluble protein abundance (concentration: 10mM): 1.26 ± 0.13

GRAMD4 (UniProt Q6IC98)
NP40-soluble protein abundance (concentration: 1mM): 1.01 ± 0.02 | NP40-soluble protein abundance (concentration: 2mM): 0.998 ± 0.02 | NP40-soluble protein abundance (concentration: 4mM): 0.994 ± 0.035 | NP40-soluble protein abundance (concentration: 6mM): 1.02 ± 0.031 | NP40-soluble protein abundance (concentration: 8mM): 1.02 ± 0.025 | NP40-soluble protein abundance (concentration: 10mM): 1.01 ± 0.02

UniProt Q8NCA5|Q8NCA5-2
Chain of UniProt Q8NCA5 (Q8NCA5 whole entry): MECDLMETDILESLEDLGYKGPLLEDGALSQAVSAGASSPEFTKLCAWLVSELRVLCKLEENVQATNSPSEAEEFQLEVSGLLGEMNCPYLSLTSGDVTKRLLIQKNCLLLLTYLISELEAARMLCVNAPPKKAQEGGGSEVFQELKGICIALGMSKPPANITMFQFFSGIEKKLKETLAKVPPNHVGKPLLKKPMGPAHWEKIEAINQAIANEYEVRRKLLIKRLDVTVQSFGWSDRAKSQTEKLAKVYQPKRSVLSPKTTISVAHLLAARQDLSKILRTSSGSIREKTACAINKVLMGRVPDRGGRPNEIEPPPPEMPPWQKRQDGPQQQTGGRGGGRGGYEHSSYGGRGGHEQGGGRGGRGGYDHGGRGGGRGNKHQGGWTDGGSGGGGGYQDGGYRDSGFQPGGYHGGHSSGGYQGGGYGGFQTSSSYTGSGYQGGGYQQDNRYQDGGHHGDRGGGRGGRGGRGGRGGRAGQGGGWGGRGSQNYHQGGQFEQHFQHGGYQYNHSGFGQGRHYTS
NP40-soluble protein abundance (concentration: 1mM): 1.01 ± 0.056 | NP40-soluble protein abundance (concentration: 2mM): 1.14 ± 0.15 | NP40-soluble protein abundance (concentration: 4mM): 1.18 ± 0.12 | NP40-soluble protein abundance (concentration: 6mM): 1.26 ± 0.14 | NP40-soluble protein abundance (concentration: 8mM): 1.41 ± 0.14 | NP40-soluble protein abundance (concentration: 10mM): 1.64 ± 0.23

TTC19 (UniProt Q6DKK2)
NP40-soluble protein abundance (concentration: 1mM): 0.971 ± 0.078 | NP40-soluble protein abundance (concentration: 2mM): 0.922 ± 0.037 | NP40-soluble protein abundance (concentration: 4mM): 0.973 ± 0.043 | NP40-soluble protein abundance (concentration: 6mM): 0.923 ± 0.04 | NP40-soluble protein abundance (concentration: 8mM): 0.985 ± 0.038 | NP40-soluble protein abundance (concentration: 10mM): 0.865 ± 0.094
